Results on 54 compounds are retold here after ChEMBL document CHEMBL3988442, “University of Dundee, Small-Polar-MMV Screening Library” (2021).

About 13,000 (27%) of roughly 48,000 compounds showed an effect of 50% or more. Some of the results follow.

For the assay, the system named is Wolbachia pipientis. As to the kind of experiment: Anti-Wolbachia Cell-Based Screen. The class given is functional. The arrangement: scale not given: in the data most compounds retested in dose-response had high values. To be noted: 5 µM.
Take `O=C(O)c1csc(S(=O)(=O)N2CCCc3ccc(F)cc32)c1`: the “Percent Effect” value is reported as -8.72%.
Under `Cc1nc(CN2C(=O)CCC23CCN(Cc2ccoc2)CC3)cs1.O=C(O)C(F)(F)F.O=C(O)C(F)(F)F` stands 99.35%.
In the case of `COc1ccc(OCC(=O)n2nc(C)c(C)c2C)cc1`, the “Percent Effect” value is given as 7.668%.
Under `Cc1cc(NC(=O)NCc2ccc(S(=O)(=O)N3CCCC3)s2)no1` stands -7.015%.
On to `O=C1CCC(=O)N1c1nn(Cc2c(F)cccc2Cl)cc1Cl`, for which the “Percent Effect” value is recorded as 84.15%.
The same measure for `O=S(=O)(N1CCCC1)N1CC(c2ccnc(Nc3ccccn3)n2)C1`: 105.1%.
The same measure for `N#CC(NC(=O)CS(=O)(=O)C1CCCC1)c1ccc(F)cc1F` (centres undefined): 10.46%.
Regarding `CC(=O)N1CC[C@H]2OCC[C@@]2(C(=O)NCc2ccco2)C1`, the “Percent Effect” value is reported as 16.6%.
Turning to `Cc1nc(CCC(N)=O)cc(C2CCCCN2S(C)(=O)=O)n1` (centres undefined), the “Percent Effect” value was determined as 110.4%.
Under `Cc1ccc(-c2nnc(C(C)NCCn3cc(C)cn3)o2)cc1` (centres undefined) stands 8.064%; under `CNC(=O)c1ccc2c(OC)n(C)nc2c1`, 2.989%.
Under `O=c1c(-c2ccnc(N3CCC[C@H]3CO)n2)cnc2sccn12` stands 102.3%.
Consider `Cc1cnccc1NCCn1ccnc1C1CCOC1` (centres undefined), for which the “Percent Effect” value is recorded as -4.825%.
Under `Cc1nc(CN2CCCC(NCCOCC(F)(F)F)C2)no1` (centres undefined) stands -2.958%; under `Cn1nc(C2CC2)c2c1NC(=O)CC2c1ccc(CN2CCCCC2)s1` (centres undefined), -3.758%.
Under `COc1ccc(OC)c(C2CCN(C(=O)C3CCOCC3)C2)c1` (centres undefined) stands 3.237%.
Under `COCCN1CCn2c(nc3cc(C(=O)NC(C)C)ccc32)C1` stands 122.8%.
Regarding `Clc1ccc(OCCN2CCN(CCn3cncn3)CC2)cc1`, the “Percent Effect” value is -7.454%.
Regarding `O=C(CC1CC1)N1CCC2(CC(=O)N(c3cccc(F)c3)C2)C1` (centres undefined), the “Percent Effect” value is -13.04%.
The same measure for `Cc1cc(C(F)(F)F)nn1CCCNC(=O)C1CCCO1` (centres undefined): 89.22%.
Under `CN(C)C(=O)c1ccc2c(c1)N(C)C(CC(=O)NC(CO)CO)CO2` (centres undefined) stands 0.9161%; under `Cc1cc(N(C)Cc2noc(C)n2)n2nc(C)c(C)c2n1`, 14.08%.
The same measure for `CCNc1ncc(C(=O)N2Cc3nc(C)[nH]c(=O)c3C2)cn1`: 110.8%; for `CN1CC[C@H]2[C@H](C[C@@H](CN3CCCC3)N2c2nccs2)C1.O=C(O)C(F)(F)F.O=C(O)C(F)(F)F.O=C(O)C(F)(F)F`: 105.1%; for `CCCc1nnsc1C(=O)N1CCN(CC(O)c2ccco2)CC1.Cl` (centres undefined): -2.42%.
`CC(C)C1CN(C(=O)c2ccc3nccnc3c2)CCS1` (centres undefined): the “Percent Effect” value is reported as -6.684%.
Take `COC(=O)c1ccc(N2CCN(CCN3CCOCC3)C(C)C2)cc1` (centres undefined): the “Percent Effect” value was -3.012%.
In the case of `O=S(=O)(c1ccccc1)N1CCN(Cc2ccc(F)cc2Br)CC1`, the “Percent Effect” value is reported as 23.46%.
The same measure for `Cc1cccnc1[C@]1(O)CC[C@H]2CN(Cc3cccc(Cl)c3Cl)C[C@H]21.O=C(O)CC(O)(CC(=O)O)C(=O)O`: 135.1%.
Under `Cn1cc(CNC2CCc3ncnn3C2)c(-c2ccncc2)n1` (centres undefined) stands 11.86%.
Under `O=C(c1ncn2c1CNS(=O)(=O)c1ccccc1-2)N1CCCCCC1` stands -12.52%.
As to `CSCCNC(=O)c1cc(Br)cn1C(C)C`, the “Percent Effect” value was -6.324%.
Under `NC(=O)CCSCc1ccc(Br)c(F)c1` stands -4.384%; under `CCc1nncn1CCNC(=O)Nc1ccc(OC)c(C)c1`, -6.777%; under `C/C=C(\C)CN1C[C@H](NC(=O)CCOC)[C@@H](c2ccc(C)o2)C1`, 82.28%.
On to `Cc1n[nH]c(C2CN(C(=O)c3cc(C4CC4)[nH]n3)CCO2)n1` (centres undefined), for which the “Percent Effect” value was 6.266%.
Turning to `O=C(CC1CC1)N1CCC2(CC1)C(=O)NCCN2Cc1ccccc1`, the “Percent Effect” value worked out at -11.42%.
Under `CCS(=O)(=O)N1C[C@@H]2CN(Cc3cccs3)CCO[C@@H]2C1.O=C(O)C(F)(F)F` stands 3.582%; under `CC(C)CC(O)C1CCN(C(=O)c2ccc(C(C)C)[nH]c2=O)CC1` (centres undefined), -16.76%.
Under `NC(=O)CCS(=O)(=O)Cc1ccc(OCC(F)(F)F)cc1` stands -2.639%.
As for `CC(O)(CCc1ccccc1)CNC(=O)c1ccsc1` (centres undefined), the “Percent Effect” value is recorded as 16.96%.
The same measure for `COCC1CN(Cc2ccc(C)s2)Cc2nnn(C)c21.O=C(O)C(F)(F)F` (centres undefined): 106%; for `Cc1cc(C2CCC2)nc(N(C)Cc2cc(-c3ccccn3)no2)n1`: 38.25%.
The same measure for `CCS(=O)(=O)N1CCCC(c2nccn2Cc2cccnc2)C1` (centres undefined): -2.411%.
Under `CCCc1nc(CN2CCOC(CNc3cccnn3)C2)cs1` (centres undefined) stands 6.887%; under `O=C(NCCN1CCCCCC1=O)NCc1ccc(Cl)s1`, -3.851%.
`Cc1nc(CN2C(=O)CC[C@@H]3[C@H]2CCN3C2CCOCC2)cs1.O=C(O)C(F)(F)F`: the “Percent Effect” value came out at 88.53%.
The same measure for `COCc1n[nH]/c(=N\C(=O)c2c3c(nc4onc(C)c24)CCC3)s1`: 76.74%; for `CC(C)OCCCN(Cc1cnn(C)c1)Cc1ccccn1.O=C(O)CC(O)(CC(=O)O)C(=O)O`: 84.46%; for `CC(C)CCN1CCc2nc(N3CCOCC3)nc(NC(C)C)c2C1`: 0.8088%.
The same measure for `Cc1ccccc1OCC(=O)N1CC[C@]2(C[C@@H](OCC3CC3)CO2)C1`: 14.13%; for `Cl.Cl.Cl.c1cncc(CNc2ccc3nc(C4CCNCC4)nn3c2)c1`: -18.54%; for `CCC(C)NC(=O)CN1CCC2(CC1)OCCO2` (centres undefined): 3.422%.
The same measure for `O=S(=O)(Cc1ccccc1)NC[C@H]1Cn2ccnc2CO1`: -7.74%.
